Measured values: PubChem BioAssay AID1159580 (chemical genetic matrix, 2015)
Where “and” joins values, the source holds several entries; their conditions need not be identical. Equal values may be shown once. Out of some 5,500 compounds screened, about 2,000 (36%) were called active. About 18% were inconclusive and are not listed. No stated cut-off is given here; in the data, active means normalized growth mostly below about 0.91 (no sharp cut-off); inconclusive means no clear call, values can overlap the other calls; inactive means mostly above about 0.92. Some of the results follow.

Test: chemical genetic growth profiling, strain panel (AID 1159580);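 further: tested at 20 µM; growth read once vehicle control cultures reached saturation at 30 °C; 1 = growth at the plate median or of vehicle wells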
Settings: S. cerevisiae deletion strains, growth OD

Measured: normalized growth

CC(=O)O[C@@H]1C[C@@]2(C)[C@H](c3ccoc3)C[C@H]3O[C@]32[C@]2(C)C(=O)C(O)=C3C(C)(C)C(=O)C=C[C@]3(C)C12 (stereo not given in full)
inactive: locus YAL021C, strain ccr4, stronger effect = lower value 0.983 | locus YAL030W, strain snc1, stronger effect = lower value 0.968 | locus YBL061C, strain skt5, stronger effect = lower value 0.953 | locus YBR021W, strain FUR4, stronger effect = lower value 1.05 | locus YBR023C, strain chs3, stronger effect = lower value 0.947 | locus YBR171W, strain sec66, stronger effect = lower value 0.929 | locus YBR229C, strain ROT2, stronger effect = lower value 0.927 | locus YBR231C, strain swc5, stronger effect = lower value 0.94 | locus YBR279W, strain paf1, stronger effect = lower value 0.97 | locus YCL016C, strain dcc1, stronger effect = lower value 0.969 | locus YCL061C, strain MRC1, stronger effect = lower value 0.96 | locus YCL069W, strain vba3, stronger effect = lower value 0.956 | locus YCR088W, strain abp1, stronger effect = lower value 0.951 | locus YDL005C, strain med2, stronger effect = lower value 0.958 | locus YDL035C, strain GPR1, stronger effect = lower value 0.914 | locus YDL040C, strain nat1, stronger effect = lower value 0.953 | locus YDL101C, strain DUN1, stronger effect = lower value 0.933 | locus YDL134C, strain PPH21, stronger effect = lower value 0.921 | locus YDL185W, strain tfp1, stronger effect = lower value 0.931 | locus YDR001C, strain nth1, stronger effect = lower value 0.968 | locus YDR069C, strain doa4, stronger effect = lower value 0.942 | locus YDR150W, strain NUM1, stronger effect = lower value 0.969 | locus YDR195W, strain ref2 1.04 | locus YDR297W, strain sur2, stronger effect = lower value 0.954 | locus YDR334W, strain swr1, stronger effect = lower value 0.963 | locus YDR335W, strain msn5, stronger effect = lower value 0.969 | locus YDR388W, stronger effect = lower value 0.951 | locus YEL003W, strain gim4, stronger effect = lower value 0.927 | locus YEL037C, strain rad23, stronger effect = lower value 0.961 | locus YEL061C, strain CIN8 (second series), stronger effect = lower value 0.955 | locus YEL061C, strain CIN8, stronger effect = lower value 0.965 | locus YER015W, strain faa2, stronger effect = lower value 0.966 | locus YER016W, strain bim1, stronger effect = lower value 0.953 | locus YER110C, stronger effect = lower value 0.953 | locus YER111C, strain swi4, stronger effect = lower value 0.94 | locus YFR010W, strain ubp6, stronger effect = lower value 0.955 | locus YGL078C, strain dbp3, stronger effect = lower value 0.975 | locus YGL167C, strain pmr1, stronger effect = lower value 0.957 | locus YGL173C, strain kem1, stronger effect = lower value 0.924 | locus YGL227W, strain vid30, stronger effect = lower value 0.964 | locus YGL240W, strain doc1, stronger effect = lower value 0.94 | locus YGL248W, strain PDE1, stronger effect = lower value 0.933 | locus YGR135W, strain pre9, stronger effect = lower value 0.954 | locus YHR013C, strain ard1, stronger effect = lower value 0.853 | locus YHR027C, strain rpn1, stronger effect = lower value 0.965 | locus YHR030C, strain SLT2, stronger effect = lower value 0.887 | locus YHR079C, strain IRE1 (second series), stronger effect = lower value 0.952 | locus YHR079C, strain IRE1, stronger effect = lower value 0.926 | locus YHR094C, strain hxt1, stronger effect = lower value 0.957 | locus YHR200W, strain rpn10, stronger effect = lower value 0.943 | locus YIL073C, strain SPO22, stronger effect = lower value 0.811 | locus YIL125W, strain kgd1, stronger effect = lower value 0.966 | locus YIR030C, strain dcg1, stronger effect = lower value 0.959 | locus YJL092W, strain hpr5, stronger effect = lower value 0.945 | locus YJL095W, strain BCK1 (second series), stronger effect = lower value 0.967 | locus YJL115W, strain asf1, stronger effect = lower value 0.98 | locus YJL134W, strain LCB3, stronger effect = lower value 0.958 | locus YJL154C, strain vps35, stronger effect = lower value 0.985 | locus YJL164C, strain tpk1, stronger effect = lower value 0.927 | locus YJL168C, strain set2, stronger effect = lower value 0.961 | locus YJL187C, strain SWE1 (second series), stronger effect = lower value 0.958 | locus YJL187C, strain SWE1, stronger effect = lower value 0.953 | locus YJR043C, strain POL32, stronger effect = lower value 0.97 | locus YJR066W, strain TOR1, stronger effect = lower value 0.888 | locus YKL009W, strain mrt4, stronger effect = lower value 0.94 | locus YKL068W, stronger effect = lower value 0.962 | locus YKL085W, strain MDH1 (second series), stronger effect = lower value 0.993 | locus YKL085W, strain MDH1, stronger effect = lower value 0.993 | locus YKL160W, strain elf1, stronger effect = lower value 0.969 | locus YKR026C, strain gcn3, stronger effect = lower value 0.965 | locus YKR091W, strain srl3, stronger effect = lower value 0.971 | locus YLL001W, strain dnm1, stronger effect = lower value 0.979 | locus YLL026W, stronger effect = lower value 0.96 | locus YLL041C, strain sdh2, stronger effect = lower value 0.976 | locus YLR027C, strain aat2, stronger effect = lower value 0.942 | locus YLR058C, strain SHM2, stronger effect = lower value 0.936 | locus YLR102C, strain apc9, stronger effect = lower value 0.958 | locus YLR113W, strain HOG1, stronger effect = lower value 0.911 | locus YLR258W, strain gsy2, stronger effect = lower value 0.948 | locus YLR342W, strain FKS1, stronger effect = lower value 0.921 | locus YLR357W, strain rsc2, stronger effect = lower value 1.03 | locus YLR370C, strain arc18, stronger effect = lower value 0.927 | locus YLR384C, strain iki3, stronger effect = lower value 0.956 | locus YML016C, strain PPZ1, stronger effect = lower value 0.946 | locus YML120C, strain ndi1, stronger effect = lower value 0.961 | locus YML124C, strain tub3, stronger effect = lower value 0.963 | locus YMR058W, strain fet3, stronger effect = lower value 0.937 | locus YMR078C, strain ctf18, stronger effect = lower value 0.925 | locus YMR125W, strain sto1, stronger effect = lower value 0.957 | locus YMR129W, stronger effect = lower value 0.977 | locus YMR205C, strain PFK2, stronger effect = lower value 0.886 | locus YMR223W, strain ubp8, stronger effect = lower value 0.922 | locus YMR307W, strain GAS1, stronger effect = lower value 0.61 | locus YNL067W, strain RPL9B, stronger effect = lower value 0.985 | locus YNL128W, strain TEP1, stronger effect = lower value 0.914 | locus YNL183C, strain NPR1, stronger effect = lower value 0.909 | locus YNL209W, strain ssb2, stronger effect = lower value 0.974 | locus YNL233W, strain BNI4, stronger effect = lower value 0.935 | locus YNL248C, strain rpa49, stronger effect = lower value 0.952 | locus YNL250W, strain rad50, stronger effect = lower value 1.02 | locus YNL271C, strain bni1, stronger effect = lower value 0.945 | locus YNL298W, strain CLA4, stronger effect = lower value 0.953 | locus YNL322C, strain KRE1 (second series), stronger effect = lower value 0.956 | locus YNR049C, strain mso1, stronger effect = lower value 0.959 | locus YOL006C, strain TOP1, stronger effect = lower value 0.771 | locus YOL012C, strain htz1 0.819 | locus YOR001W, strain rrp6, stronger effect = lower value 0.92 | locus YOR061W, strain CKA2, stronger effect = lower value 0.923 | locus YOR069W, strain VPS5, stronger effect = lower value 0.969 | locus YOR070C, strain gyp1, stronger effect = lower value 0.949 | locus YOR080W, strain dia2, stronger effect = lower value 0.965 | locus YOR083W, strain WHI5, stronger effect = lower value 0.976 | locus YOR106W, strain vam3, stronger effect = lower value 0.942 | locus YOR136W, strain idh2, stronger effect = lower value 0.941 | locus YOR231W, strain MKK1, stronger effect = lower value 0.918 | locus YOR265W, strain rbl2, stronger effect = lower value 0.963 | locus YOR290C, strain snf2, stronger effect = lower value 0.929 | locus YOR316C, strain cot1, stronger effect = lower value 0.962 | locus YPL055C, strain LGE1, stronger effect = lower value 0.803 | locus YPL078C, strain atp4, stronger effect = lower value 0.973 | locus YPL106C, strain sse1, stronger effect = lower value 0.974 | locus YPL240C, strain hsp82, stronger effect = lower value 0.956 | locus YPL241C, strain CIN2, stronger effect = lower value 0.966 | locus YPL256C, strain CLN2, stronger effect = lower value 0.91 | locus YPR119W, strain clb2, stronger effect = lower value 0.959 | locus YPR141C, strain kar3, stronger effect = lower value 0.957 | locus YPR167C, strain met16, stronger effect = lower value 0.945
0.749 (active) and 0.918 (inactive): locus YJL095W, strain BCK1, stronger effect = lower value
active: locus YAL026C, strain drs2, stronger effect = lower value 0.892 | locus YBR009C, strain hhf1, stronger effect = lower value 0.867 | locus YCL011C, strain gbp2, stronger effect = lower value 0.88 | locus YCL029C, strain bik1, stronger effect = lower value 0.907 | locus YDL074C, strain BRE1, stronger effect = lower value 0.754 | locus YDL192W, strain arf1, stronger effect = lower value 0.822 | locus YDR101C, strain arx1, stronger effect = lower value 0.908 | locus YDR137W, strain rgp1, stronger effect = lower value 0.639 | locus YDR159W, strain sac3, stronger effect = lower value 0.777 | locus YDR162C, strain NBP2, stronger effect = lower value 0.658 | locus YDR318W, strain mcm21, stronger effect = lower value 0.844 | locus YDR392W, strain spt3, stronger effect = lower value 0.326 | locus YDR502C, strain sam2, stronger effect = lower value 0.896 | locus YER155C, strain BEM2 (second series), stronger effect = lower value 0.826 | locus YER155C, strain BEM2, stronger effect = lower value 0.902 | locus YER167W, strain BCK2, stronger effect = lower value 0.896 | locus YGL086W, strain mad1, stronger effect = lower value 0.839 | locus YGL253W, strain hxk2, stronger effect = lower value 0.866 | locus YGR078C, strain PAC10, stronger effect = lower value 0.844 | locus YGR229C, strain SMI1, stronger effect = lower value 0.787 | locus YGR252W, strain gcn5, stronger effect = lower value 0.74 | locus YHR129C, strain ARP1, stronger effect = lower value 0.889 | locus YHR142W, strain chs7, stronger effect = lower value 0.861 | locus YIL066C, strain RNR3, stronger effect = lower value 0.766 | locus YJL129C, strain trk1, stronger effect = lower value 0.822 | locus YJL166W, strain qcr8, stronger effect = lower value 0.873 | locus YKR001C, strain vps1, stronger effect = lower value 0.812 | locus YLR039C, strain RIC1, stronger effect = lower value 0.513 | locus YLR221C, strain rsa3, stronger effect = lower value 0.863 | locus YLR262C, strain YPT6 (second series), stronger effect = lower value 0.669 | locus YLR262C, strain YPT6, stronger effect = lower value 0.483 | locus YLR268W, strain sec22, stronger effect = lower value 0.832 | locus YLR320W, strain mms22, stronger effect = lower value 0.816 | locus YLR371W, strain rom2, stronger effect = lower value 0.731 | locus YLR418C, strain cdc73, stronger effect = lower value 0.35 | locus YML032C, strain rad52, stronger effect = lower value 0.853 | locus YMR231W, strain pep5, stronger effect = lower value 0.927 | locus YNL071W, strain lat1, stronger effect = lower value 0.736 | locus YNL307C, strain MCK1, stronger effect = lower value 0.571 | locus YNR052C, strain pop2, stronger effect = lower value 0.882 | locus YOL147C, strain pex11, stronger effect = lower value 0.818 | locus YOR144C, strain elg1, stronger effect = lower value 0.864 | locus YOR184W, strain ser1, stronger effect = lower value 0.744 | locus YOR270C, strain vph1, stronger effect = lower value 0.776 | locus YPL051W, strain arl3, stronger effect = lower value 0.895 | locus YPR163C, strain tif3, stronger effect = lower value 0.757 | strain wtn01, stronger effect = lower value 0.864
